Here are results for three molecules from PubChem BioAssay (EPA / NIEHS).

Records with an inconclusive call do not appear. The source made the active and inactive calls. Rule for the calls, unless noted: active = hit-call score of the fitted dose curve at least 0.9, where 1 is the maximum; inactive = score below 0.9.

Read-out in assay [1]: Phosphatase and tensin (PTEN), PTEN (gene 5728)
The assay is described as follows: LTEA_HepaRG_PTEN: Life Technologies and Expression Analysis (LTEA) Assay for Phosphatase and tensin (PTEN) using HepaRG (AID 2283523). As to conditions: mRNA level, 48 h; actives raise or lower the signal. In short, it runs like this: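 Read-out: TaqMan qRT-PCR of PTEN transcript, normalized to three housekeeping genes, fitted in both directions against 0.5% DMSO. Differentiated human HepaRG cultures received chemicals for 48 h, eight-point half-log series topping at 100 uM.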

Read-out in assay [2]: solute carrier (SLC22A1), SLC22A1 (gene 6580)
The assay is described as follows: LTEA_HepaRG_SLC22A1: Life Technologies and Expression Analysis (LTEA) Assay for solute carrier (SLC22A1) using HepaRG (AID 2283524).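 For AC50: differentiated human HepaRG liver cells in serum-free induction medium.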 As to conditions: mRNA level, 48 h; actives raise or lower the signal. In short, it runs like this:
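Transcript level of SLC22A1 quantified by qRT-PCR (normalized to three housekeeping genes) after 48 h chemical exposure of HepaRG cells, eight concentrations up to 100 µM, half-log steps, 0.5% DMSO vehicle. Gain or loss relative to DMSO fitted bidirectionally.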

Read-out in assay [3]: Pyruvate Dehydrogenase Kinase 4 (PDK4), PDK4 (gene 5166)
The assay is described as follows: LTEA_HepaRG_PDK4: Life Technologies and Expression Analysis (LTEA) Assay for Pyruvate Dehydrogenase Kinase 4 (PDK4) using HepaRG (AID 2283525). Particulars: mRNA level, 48 h; actives raise or lower the signal. In outline:
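Readout is qRT-PCR of PDK4 transcript, normalized to three housekeeping genes, with bidirectional fitting against 0.5% DMSO vehicle. Differentiated HepaRG cells were treated 48 h in serum-free induction medium, duplicate wells, eight-point half-log series topping at 100 uM.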

Read-out in assay [4]: Nuclear factor erythroid 2-related factor 2 (Homo sapiens) (UniProt Q16236)
The experiment in a line: LTEA_HepaRG_NFE2L2: Life Technologies and Expression Analysis (LTEA) Assay for Nuclear factor erythroid 2-related factor 2 (NFE2L2) Transcription Factor using HepaRG (AID 2283527).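 For outcome: TaqMan qRT-PCR transcript level normalised to ACTB GAPDH and POLR2A housekeeping genes.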 As to conditions: mRNA level, 48 h; actives raise or lower the signal. In short, it runs like this:
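NFE2L2 transcript level was read by qRT-PCR (housekeeping ACTB/GAPDH/POLR2A normalisation) after 48 h chemical treatment of HepaRG in serum-free induction medium. Duplicate 8-point half-log curves, top 100 uM, 0.5% DMSO vehicle; up- or down-regulation fitted against vehicle.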

Read-out in assay [5]: succinate dehydrogenase complex iron sulfur subunit B (SDHB), SDHB (gene 6390)
The experiment in a line: LTEA_HepaRG_SDHB: Life Technologies and Expression Analysis (LTEA) Assay for succinate dehydrogenase complex iron sulfur subunit B (SDHB) using HepaRG (AID 2283528). Particulars: mRNA level, 48 h; actives raise or lower the signal. In outline:
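Readout is SDHB transcript level by qRT-PCR, normalised to three housekeeping genes and fitted bidirectionally against 0.5% DMSO vehicle. Human HepaRG cells were treated for 48 h at up to 100 uM.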

Read-out in assay [6]: Signal transducer and activator of transcription 3 (Homo sapiens) (UniProt P40763)
The experiment in a line: LTEA_HepaRG_STAT3: Life Technologies and Expression Analysis (LTEA) Assay for Signal transducer and activator of transcription (STAT3) using HepaRG (AID 2283529). Particulars: mRNA level, 48 h; actives raise or lower the signal. In outline:
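STAT3 transcript quantified by qRT-PCR against three housekeeping genes (ACTB, GAPDH, POLR2A), fitted both directions relative to DMSO. HepaRG cultures exposed 48 h to eight half-log concentrations, top 100 uM, 0.5% DMSO, serum-free induction medium.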

Read-out in assay [7]: solute carrier (SLCO1B1), SLCO1B1 (gene 10599)
The experiment in a line: LTEA_HepaRG_SLCO1B1: Life Technologies and Expression Analysis (LTEA) Assay for solute carrier (SLCO1B1) using HepaRG (AID 2283530). Particulars: mRNA level, 48 h; actives raise or lower the signal. In outline: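 Human HepaRG cultures treated for 48 h with an eight-concentration half-log series topping at 100 uM; SLCO1B1 measured by qRT-PCR and fitted bidirectionally relative to DMSO.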

Read-out in assay [8]: sulfotransferase 2A1 (SULT2A1), SULT2A1 (gene 6822)
The experiment in a line: LTEA_HepaRG_SULT2A1: Life Technologies and Expression Analysis (LTEA) Assay for sulfotransferase 2A1 (SULT2A1) using HepaRG (AID 2283531). Particulars: mRNA level, 48 h; actives raise or lower the signal. In short, it runs like this: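 Gene-expression endpoint in a human liver cell line: SULT2A1 mRNA change after 48 h chemical treatment, curves fitted in both directions relative to 0.5% DMSO vehicle. Concentrations spanned eight half-log steps from 100 uM.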

Read-out in assay [9]: Transforming Growth Factor (TGFA), TGFA (gene 7039)
The assay is described as follows: LTEA_HepaRG_TGFA: Life Technologies and Expression Analysis (LTEA) Assay for Transforming Growth Factor (TGFA) using HepaRG (AID 2283532). As to conditions: mRNA level, 48 h; actives raise or lower the signal. In short, it runs like this: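 TGFA transcript quantified by qRT-PCR (Fluidigm arrays) against three housekeeping genes, after 48 hours chemical treatment of HepaRG cells. Top concentration 100 uM with half-log dilutions, 8 points, duplicates, 0.5% DMSO.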

Read-out in assay [10]: Transforming Growth Factor (TGFB1), TGFB1 (gene 7040)
The experiment in a line: LTEA_HepaRG_TGFB1: Life Technologies and Expression Analysis (LTEA) Assay for Transforming Growth Factor (TGFB1) Transporter using HepaRG (AID 2283533). Particulars: mRNA level, 48 h; actives raise or lower the signal. In outline: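 Eight-point concentration-response (max 100 uM, half-log) in HepaRG under serum-free induction conditions, 48 h. TGFB1 mRNA by qRT-PCR, housekeeping-normalized.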

Read-out in another assay: TIMP1, TIMP1 (gene 7076)
The assay is described as follows: LTEA_HepaRG_TIMP1: Life Technologies and Expression Analysis (LTEA) Assay for TIMP1 using HepaRG (AID 2283534).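 Note: TaqMan qRT-PCR signal normalized to ACTB GAPDH and POLR2A housekeeping genes.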 As to conditions: mRNA level, 48 h; actives raise or lower the signal. In short, it runs like this: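 TIMP1 induction or repression in HepaRG cells after 48 h chemical exposure (eight concentrations, highest 100 uM), assessed by normalized qRT-PCR with bidirectional fitting to DMSO controls.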

Read-out in assay [11]: Tumor necrosis factor receptor 1 (TNFRSF1A), TNFRSF1A (gene 7132)
The assay is described as follows: LTEA_HepaRG_TNFRSF1A: Life Technologies and Expression Analysis (LTEA) Assay for Tumor necrosis factor receptor 1 (TNFRSF1A) using HepaRG (AID 2283535). As to conditions: mRNA level, 48 h; actives raise or lower the signal. In outline: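 Assay uses 48 h chemical treatment of differentiated HepaRG monolayers, tested in duplicate at eight concentrations from 100 uM downward in 0.5% DMSO. mRNA is normalized to ACTB, GAPDH and POLR2A, with induction or suppression fitted relative to vehicle.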

Read-out in assay [12]: Cellular tumor antigen p53 (Homo sapiens) (UniProt P04637)
The experiment in a line: LTEA_HepaRG_TP53: Life Technologies and Expression Analysis (LTEA) Assay for Tumor Protein P53 (TP53) using HepaRG (AID 2283537). Particulars: mRNA level, 48 h; actives raise or lower the signal. In short, it runs like this:
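Read-out is TP53 transcript level by microfluidic qRT-PCR, normalised to three housekeeping genes and fitted bidirectionally against DMSO. Human HepaRG cells received compounds for 48 h, highest concentration 100 uM.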

Read-out in assay [13]: UDP glucuronosyltransferase (UGT1A1), UGT1A1 (gene 54658)
The assay is described as follows: LTEA_HepaRG_UGT1A1: Life Technologies and Expression Analysis (LTEA) Assay for UDP glucuronosyltransferase (UGT1A1) using HepaRG (AID 2283538). Particulars: mRNA level, 48 h; actives raise or lower the signal. In outline: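 HepaRG, 48 h chemical exposure (top 100 uM, half-log 8-pt, 0.5% DMSO vehicle), duplicate wells; qRT-PCR (TaqMan, Fluidigm array) for UGT1A1 mRNA, housekeeping-normalized; bidirectional curve fit vs DMSO baseline.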

Read-out in assay [14]: UDP glucuronosyltransferase (UGT1A6), UGT1A6 (gene 54578)
The assay is described as follows: LTEA_HepaRG_UGT1A6: Life Technologies and Expression Analysis (LTEA) Assay for UDP glucuronosyltransferase (UGT1A6) using HepaRG (AID 2283539). Particulars: mRNA level, 48 h; actives raise or lower the signal. In short, it runs like this:
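Measures mRNA change in HepaRG hepatic cells exposed 48 h to chemicals (eight-point, maximum 100 uM, 0.5% DMSO vehicle) in serum-free induction medium. Expression normalized to endogenous controls; DMSO served as negative control and baseline.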

Read-out in assay [15]: X-box binding protein 1 (XBP1), XBP1 (gene 7494)
The experiment in a line: LTEA_HepaRG_XBP1: Life Technologies and Expression Analysis (LTEA) Assay for X-box binding protein 1 (XBP1) using HepaRG (AID 2283540). Particulars: mRNA level, 48 h; actives raise or lower the signal. In outline:
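Eight concentrations (half-log, highest 100 uM, 0.5% DMSO) tested in duplicate on HepaRG cells over 48 h in serum-free induction medium; qRT-PCR of XBP1 normalised to ACTB, GAPDH, POLR2A.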

The nature of assay [16]: LTEA_HepaRG_LDH_cytotoxicity: Cytotoxicity Assessment in the Life Technologies and Expression Analysis (LTEA) Assay (AID 2283563; active = hit-call score of the fitted dose curve at least 0.9, where 1 is the maximum). In short, it runs like this:
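Spent-medium LDH after 48 h chemical exposure of HepaRG cells in serum-free induction medium; eight concentrations, half-log dilutions from 100 uM, duplicate wells, fitted upward relative to 0.5% DMSO.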

Assay [17] can be described thus: ATG_XTT_Cytotoxicity: Cytotoxicity Assessment in the Attagene TRANS-FACTORIAL HepG2 Assay (AID 2283584; active = hit-call score of the fitted dose curve at least 0.9, where 1 is the maximum). In short, it runs like this: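 24 h chemical exposure of reporter-transfected HepG2; XTT signal loss vs DMSO indicates cytotoxicity.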
Read-out in assay [18]: NAD(P)H dehydrogenase [quinone] 1 (NQO1), NQO1 (gene 1728)
The assay is described as follows: LTEA_HepaRG_NQO1: Life Technologies and Expression Analysis (LTEA) Assay for NAD(P)H dehydrogenase [quinone] 1 (NQO1) using HepaRG (AID 2283526). Particulars: mRNA level, 48 h; actives raise or lower the signal. In outline: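 qRT-PCR read-out (Fluidigm TaqMan), normalized to three housekeeping genes, after 48 h chemical exposure of HepaRG cells. Concentrations: eight points, top 100 uM, half-log steps, 0.5% DMSO vehicle. Gain or loss of signal fitted relative to DMSO.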

Read-out in assay [19]: Thyroid Hormone Responsive (THRSP), THRSP (gene 7069)
The assay is described as follows: LTEA_HepaRG_THRSP: Life Technologies and Expression Analysis (LTEA) Assay for Thyroid Hormone Responsive (THRSP) using HepaRG (AID 2283536). As to conditions: mRNA level, 48 h; actives raise or lower the signal. In outline:
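THRSP transcript quantified by Fluidigm qRT-PCR against three housekeeping genes after 48 h chemical exposure of HepaRG cells in serum-free induction medium; eight-point half-log series, top 100 uM, 0.5% DMSO vehicle, duplicate wells.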

Signal transducer and activator of transcription 3 (Homo sapiens), sequence (P40763 whole entry, looked up): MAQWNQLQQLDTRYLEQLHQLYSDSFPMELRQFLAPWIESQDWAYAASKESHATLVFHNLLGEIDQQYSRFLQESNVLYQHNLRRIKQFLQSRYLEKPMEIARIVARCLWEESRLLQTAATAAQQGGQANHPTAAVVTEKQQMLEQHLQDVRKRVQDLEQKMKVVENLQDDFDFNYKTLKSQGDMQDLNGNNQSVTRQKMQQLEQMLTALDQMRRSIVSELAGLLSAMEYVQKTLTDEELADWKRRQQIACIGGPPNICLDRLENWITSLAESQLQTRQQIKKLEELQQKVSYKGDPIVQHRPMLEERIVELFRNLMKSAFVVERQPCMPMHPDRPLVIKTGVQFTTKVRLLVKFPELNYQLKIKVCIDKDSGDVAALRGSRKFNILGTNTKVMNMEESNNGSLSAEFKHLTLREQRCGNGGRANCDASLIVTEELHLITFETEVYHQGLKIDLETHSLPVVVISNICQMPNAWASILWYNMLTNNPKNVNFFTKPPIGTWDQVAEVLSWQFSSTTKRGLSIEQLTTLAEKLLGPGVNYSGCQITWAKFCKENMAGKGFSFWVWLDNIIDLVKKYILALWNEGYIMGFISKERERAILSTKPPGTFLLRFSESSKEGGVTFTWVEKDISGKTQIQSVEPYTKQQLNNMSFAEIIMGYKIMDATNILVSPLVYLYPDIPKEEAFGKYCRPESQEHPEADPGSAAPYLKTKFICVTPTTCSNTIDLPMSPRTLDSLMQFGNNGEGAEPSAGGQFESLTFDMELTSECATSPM
Nuclear factor erythroid 2-related factor 2 (Homo sapiens), sequence (Q16236 whole entry, looked up): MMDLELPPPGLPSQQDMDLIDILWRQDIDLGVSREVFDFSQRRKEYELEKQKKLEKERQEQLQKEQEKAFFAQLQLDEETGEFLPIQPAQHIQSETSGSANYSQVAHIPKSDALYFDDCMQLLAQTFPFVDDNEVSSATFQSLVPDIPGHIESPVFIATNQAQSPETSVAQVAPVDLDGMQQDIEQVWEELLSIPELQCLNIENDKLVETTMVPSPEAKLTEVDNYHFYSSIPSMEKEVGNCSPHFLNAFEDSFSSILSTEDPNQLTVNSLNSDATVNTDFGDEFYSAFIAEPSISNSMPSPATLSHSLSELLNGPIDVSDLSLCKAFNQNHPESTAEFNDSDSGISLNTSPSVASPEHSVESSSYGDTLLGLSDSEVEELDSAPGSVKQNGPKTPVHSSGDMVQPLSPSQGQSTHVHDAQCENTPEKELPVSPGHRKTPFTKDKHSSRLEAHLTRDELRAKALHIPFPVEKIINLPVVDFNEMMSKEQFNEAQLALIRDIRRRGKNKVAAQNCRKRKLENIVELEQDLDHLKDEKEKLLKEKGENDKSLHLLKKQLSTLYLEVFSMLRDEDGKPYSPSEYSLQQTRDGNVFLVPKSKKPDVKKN
Cellular tumor antigen p53 (Homo sapiens), sequence (P04637 whole entry, looked up): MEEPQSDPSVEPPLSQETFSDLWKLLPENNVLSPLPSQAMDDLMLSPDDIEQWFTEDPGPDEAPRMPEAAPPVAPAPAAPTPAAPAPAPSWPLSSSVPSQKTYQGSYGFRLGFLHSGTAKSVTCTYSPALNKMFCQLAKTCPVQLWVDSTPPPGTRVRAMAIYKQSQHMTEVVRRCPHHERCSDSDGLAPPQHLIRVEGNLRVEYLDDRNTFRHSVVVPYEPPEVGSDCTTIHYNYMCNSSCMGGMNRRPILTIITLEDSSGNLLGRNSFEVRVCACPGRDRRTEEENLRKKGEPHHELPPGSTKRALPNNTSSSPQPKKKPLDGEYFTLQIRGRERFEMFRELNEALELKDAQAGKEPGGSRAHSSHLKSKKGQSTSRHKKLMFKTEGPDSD

As usually defined, the AC50 is the midpoint of the concentration-response curve, whichever way the signal moves. On to `O=P(OC(CCl)CCl)(OC(CCl)CCl)OC(CCl)CCl`, for which the outcome is “inactive” in [1]; “inactive” in assay [3]; “inactive” in assay [6]; “inactive” in the assay with TIMP1, TIMP1 (gene 7076); “inactive” in assay [15]; “inactive” in assay [16]. Besides, in [17], the molecule was called inactive. The AC50 is 75.2 µM (active) in [2]; 83 µM (active) in assay [4]; 85 µM (active) in assay [5]; 50 µM (active) in [7]; 79.1 µM (active) in [8]; 83.3 µM (active) in [9]. For the same molecule, the AC50 in assay [10] is 62.9 µM (active); in [11], 0.231 µM (active); in [12], 86.6 µM (active); in assay [13] it was 88.6 µM (active); in [14], 10.1 µM (active).

Regarding `CCCCCCCCCCCCc1ccccc1`, the molecule was called inactive in assay [1], in assay [2], in [18], in [4], in [5] and in [6]. For the same molecule, the outcome was “inactive” in assay [7]; “inactive” in assay [8]; “inactive” in assay [9]; “inactive” in [10]; “inactive” with TIMP1, TIMP1 (gene 7076); “inactive” in [11]. The result in assay [19], in [12], in assay [13], in assay [14], in [15] and in assay [16] was inactive. Further, the molecule was called inactive in assay [17].

As for `Cn1c(=O)cc(Oc2ccc(F)cc2F)c2cnc(NCC(C)(C)O)nc21`, the call in assay [1], in [2], in assay [18], in assay [5], in assay [6] and in assay [7] was inactive. Also, the outcome in assay [8] is “inactive”; in [9] it was “inactive”; in assay [10], “inactive”; in the assay with TIMP1, TIMP1 (gene 7076), “inactive”; in [11] it was “inactive”; in assay [19], “inactive”. The result in assay [12], in assay [13], in [14], in [16] and in [17] was inactive. The AC50 in assay [4] is 1.3 µM (active).
